# Data taken from PubChem BioAssay (NCI).
# “And” between values parts separate entries of the source, which are not always exact repeats. Equal values may be shown once. The panel holds about 83,000 compounds, 20% with a hit somewhere; the sample as a whole holds those more often.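 Testing used 96-well plates and a 48-hour single-concentration exposure. Example: -40 means 40% of the starting cells died.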 The source made the active and inactive calls. How the source made its calls: active means growth percent below 10; inactive means the rest.
# Tests used:
# Assay in all cases: NCI-60 one-dose screen, 48 h (100 = growth as untreated, 0 = no growth, -100 = all killed)
# [1] = test system: SN12C renal; conditions: 10 µM unless noted
# [2] = test system: UO-31 renal; conditions: 10 µM unless noted
# [3] = test system: ACHN renal; conditions: 10 µM unless noted
# [4] = test system: CAKI-1 renal; conditions: 10 µM unless noted
# [5] = test system: A498 renal; conditions: 10 µM unless noted
# [6] = test system: CCRF-CEM leukemia; conditions: 10 µM unless noted
# [7] = test system: MOLT-4 leukemia; conditions: 10 µM unless noted
# [8] = test system: SR leukemia; conditions: 10 µM unless noted
# [9] = test system: RPMI-8226 leukemia; conditions: 10 µM
# [10] = test system: OVCAR-8 ovarian; conditions: 10 µM unless noted
# [11] = test system: OVCAR-5 ovarian; conditions: 10 µM unless noted
# [12] = test system: OVCAR-4 ovarian; conditions: 10 µM unless noted
# [13] = test system: SK-OV-3 ovarian; conditions: 10 µM
# [14] = test system: IGROV1 ovarian; conditions: 10 µM unless noted
# [15] = test system: OVCAR-3 ovarian; conditions: 10 µM unless noted
# [16] = test system: HS 578T breast; conditions: 10 µM unless noted
# [17] = test system: NCI/ADR-RES ovarian; conditions: 10 µM unless noted
# [18] = test system: TK-10 renal; conditions: 10 µM unless noted
SMILES,growth [1],growth [2],growth [3],growth [4],growth [5],growth [6],growth [7],growth [8],growth [9],growth [10],growth [11],growth [12],growth [13],growth [14],growth [15],growth [16],growth [17],growth [18]
N#Cc1ccc(C(F)(F)F)nc1N1CCC(C(=O)Nc2ccc(Cl)cc2)CC1,80.3% (inactive),74% (inactive),68.7% (inactive),73.1% (inactive),64.2% (inactive),82.5% (inactive),41% (inactive),48.3% (inactive),74.1% (inactive),75.8% (inactive),76.9% (inactive),69.1% (inactive),82.5% (inactive),102% (inactive),99.4% (inactive),105% (inactive),72.1% (inactive),
CNc1ccc(Br)cc1-c1n[nH]c(=O)[nH]c1=O,108% (inactive),71.3% (inactive),94.6% (inactive),76% (inactive),89.7% (inactive),102% (inactive),99.5% (inactive),103% (inactive),104% (inactive),100% (inactive),98.3% (inactive),90.9% (inactive),102% (inactive),106% (inactive),116% (inactive),84.1% (inactive),105% (inactive),
CC1=CN2C(=NC3=C(CCCC/C3=C\c3ccccc3)C2c2ccccc2)S1 (centres undefined),96.3% (inactive),78.1% (inactive),99.5% (inactive),96.3% (inactive),117% (inactive),,99.8% (inactive),,112% (inactive),102% (inactive),106% (inactive),,88.5% (inactive),97.9% (inactive),110% (inactive),92.8% (inactive),100% (inactive),
CC(C)(C)[Si](C)(C)OC1[C@@H](CNC(=O)NC(=O)CCl)O[C@@H](n2cnc3c(N)ncnc32)[C@H]1O[Si](C)(C)C(C)(C)C (some centres undefined),-81.9% (active),-96.8% (active),-95.8% (active),-64.8% (active),-12.9% (active),-46.5% (active),-53.5% (active),-58.2% (active),-43% (active),-47.7% (active),-37.5% (active),-54.7% (active),92% (inactive),-61.8% (active),-91.5% (active),-16.9% (active),-30.4% (active),
N#Cc1c(=N)cc2c3ccccc3oc3c(C#N)c(N)[nH]c1c32,,,,,,,,,,,,,,,,,,47.1% [100 µM] (inactive) and 2.25% [100 µM] (active)
O=c1nc(NO)[nH]c(=O)n1Cc1ccc(F)cc1,107% (inactive),84.2% (inactive),101% (inactive),111% (inactive),128% (inactive),105% (inactive),103% (inactive),103% (inactive),,109% (inactive),104% (inactive),91.5% (inactive),105% (inactive),97.3% (inactive),112% (inactive),112% (inactive),,
O=c1[nH]c(-c2ccccn2)nc2sc3c(c12)CCCCCC3,50.5% (inactive),31.8% (inactive),37.5% (inactive),28.1% (inactive),36.7% (inactive),32.6% (inactive),18.8% (inactive),22.1% (inactive),39.4% (inactive),29.9% (inactive),58.6% (inactive),28% (inactive),45.2% (inactive),42.4% (inactive),54.7% (inactive),69.9% (inactive),24.6% (inactive),
N#Cc1sc2nc(/C=C3/C=CC=CC3=O)c(O)n2c1N,,,,,,,,,,,,,,,,,,78.8% [100 µM] (inactive) and 47.7% [100 µM] (inactive)
c1ccc(-c2nc(N3CCOCC3)c3c4c(sc3n2)CCCCCC4)nc1,65.2% (inactive),25.9% (inactive),63.4% (inactive),35.3% (inactive),-6.33% (active),,52.7% (inactive),,33.3% (inactive),42.4% (inactive),57.2% (inactive),42.2% (inactive),65.7% (inactive),42.1% (inactive),68.2% (inactive),53.4% (inactive),25.9% (inactive),
